For assay [1], the target named is Platelet-derived growth factor receptor beta (Homo sapiens) (UniProt P09619). The settings on record: at 1 µM.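 Also: each value is a mean percent inhibition.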
Assay [2] addresses Tyrosine-protein kinase FRK (Homo sapiens) (UniProt P42685). The note with it: at 0.1 µM.
For assay [3] the target is unchanged. The settings on record: at 1 µM.
Assay [4] has as its target Protein-tyrosine kinase 2-beta (Homo sapiens) (UniProt Q14289). The note with it: at 0.1 µM.
The target of assay [5] is Proto-oncogene tyrosine-protein kinase receptor Ret (Homo sapiens) (UniProt P07949). The settings on record: at 0.1 µM.
For assay [6] the target is unchanged. The settings on record: at 1 µM.
In assay [7] the test system is Proto-oncogene tyrosine-protein kinase receptor Ret (Homo sapiens), P07949 [V804L]. The note with it: at 0.1 µM.
Assay [8] shares this test system. The note with it: at 1 µM.
Assay [9] has as its system Proto-oncogene tyrosine-protein kinase receptor Ret (Homo sapiens), P07949 [Y791F]. The settings on record: at 0.1 µM.
Assay [10] shares this test system. The settings on record: at 1 µM.
Assay [11] addresses Macrophage-stimulating protein receptor (Homo sapiens) (UniProt Q04912). The note with it: at 0.1 µM.
The target is the same in assay [12]. The settings on record: at 1 µM.
The target in assay [13] is Proto-oncogene tyrosine-protein kinase ROS (Homo sapiens) (UniProt P08922). The note with it: at 0.1 µM.
Sequence of Proto-oncogene tyrosine-protein kinase ROS (Homo sapiens) (P08922 whole entry): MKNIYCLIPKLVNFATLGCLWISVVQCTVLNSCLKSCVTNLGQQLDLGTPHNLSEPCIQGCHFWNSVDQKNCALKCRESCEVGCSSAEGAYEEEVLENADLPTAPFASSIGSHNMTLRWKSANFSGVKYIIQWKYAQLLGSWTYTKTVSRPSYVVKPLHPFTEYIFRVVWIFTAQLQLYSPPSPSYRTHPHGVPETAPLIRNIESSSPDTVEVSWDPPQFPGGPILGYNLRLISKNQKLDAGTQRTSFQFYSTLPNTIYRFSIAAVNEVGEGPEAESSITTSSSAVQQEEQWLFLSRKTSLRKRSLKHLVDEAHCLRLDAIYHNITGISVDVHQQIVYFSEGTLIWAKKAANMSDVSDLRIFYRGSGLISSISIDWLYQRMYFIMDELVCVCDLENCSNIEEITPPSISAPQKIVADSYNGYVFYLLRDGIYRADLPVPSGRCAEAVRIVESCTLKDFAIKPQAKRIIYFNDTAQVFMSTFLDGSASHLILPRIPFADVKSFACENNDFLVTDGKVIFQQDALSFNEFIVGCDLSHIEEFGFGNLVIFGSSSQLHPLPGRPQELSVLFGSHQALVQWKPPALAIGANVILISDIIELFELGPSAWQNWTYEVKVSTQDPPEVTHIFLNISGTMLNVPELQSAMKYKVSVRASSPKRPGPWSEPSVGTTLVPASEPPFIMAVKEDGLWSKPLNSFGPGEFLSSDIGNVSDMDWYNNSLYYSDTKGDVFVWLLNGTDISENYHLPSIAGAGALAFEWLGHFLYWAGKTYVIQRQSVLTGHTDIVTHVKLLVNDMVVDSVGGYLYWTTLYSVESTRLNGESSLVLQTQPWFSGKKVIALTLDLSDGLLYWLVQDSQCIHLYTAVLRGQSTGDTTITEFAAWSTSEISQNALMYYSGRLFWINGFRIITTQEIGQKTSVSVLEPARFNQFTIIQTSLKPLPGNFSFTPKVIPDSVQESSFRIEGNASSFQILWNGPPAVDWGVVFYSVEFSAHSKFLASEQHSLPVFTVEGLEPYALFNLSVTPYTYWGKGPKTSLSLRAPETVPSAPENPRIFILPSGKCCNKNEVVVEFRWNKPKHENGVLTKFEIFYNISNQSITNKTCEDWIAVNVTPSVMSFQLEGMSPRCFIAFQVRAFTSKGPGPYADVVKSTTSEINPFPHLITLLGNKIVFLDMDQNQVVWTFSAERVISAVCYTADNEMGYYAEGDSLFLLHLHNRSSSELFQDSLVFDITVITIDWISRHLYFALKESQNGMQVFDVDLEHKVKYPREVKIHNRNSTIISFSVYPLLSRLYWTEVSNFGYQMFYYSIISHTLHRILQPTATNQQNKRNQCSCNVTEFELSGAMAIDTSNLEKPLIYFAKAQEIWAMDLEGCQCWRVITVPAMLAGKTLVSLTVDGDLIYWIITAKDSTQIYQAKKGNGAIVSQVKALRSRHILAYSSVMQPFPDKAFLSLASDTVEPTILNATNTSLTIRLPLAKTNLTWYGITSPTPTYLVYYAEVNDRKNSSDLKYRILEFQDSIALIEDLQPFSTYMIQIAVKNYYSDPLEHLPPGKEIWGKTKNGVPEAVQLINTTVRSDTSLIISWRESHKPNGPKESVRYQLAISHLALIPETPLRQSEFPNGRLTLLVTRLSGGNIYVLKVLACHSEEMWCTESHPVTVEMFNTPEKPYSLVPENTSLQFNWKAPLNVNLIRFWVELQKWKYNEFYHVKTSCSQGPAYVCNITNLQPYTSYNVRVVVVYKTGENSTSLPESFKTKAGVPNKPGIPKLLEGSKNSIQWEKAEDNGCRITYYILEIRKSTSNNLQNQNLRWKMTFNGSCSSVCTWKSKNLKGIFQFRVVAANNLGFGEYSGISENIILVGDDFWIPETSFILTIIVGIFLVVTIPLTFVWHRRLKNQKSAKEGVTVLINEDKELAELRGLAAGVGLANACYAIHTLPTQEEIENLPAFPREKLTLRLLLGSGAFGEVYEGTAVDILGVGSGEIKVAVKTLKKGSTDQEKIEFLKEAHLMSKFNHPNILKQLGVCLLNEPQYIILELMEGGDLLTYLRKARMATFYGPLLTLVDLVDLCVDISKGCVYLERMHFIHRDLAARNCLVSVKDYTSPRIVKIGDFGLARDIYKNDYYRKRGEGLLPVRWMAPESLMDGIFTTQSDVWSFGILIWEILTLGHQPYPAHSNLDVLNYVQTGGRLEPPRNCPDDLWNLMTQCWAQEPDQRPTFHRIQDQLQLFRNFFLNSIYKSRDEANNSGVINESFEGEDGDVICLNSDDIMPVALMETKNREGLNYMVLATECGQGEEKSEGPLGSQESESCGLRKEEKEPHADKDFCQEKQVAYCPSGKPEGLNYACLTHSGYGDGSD
Assay [14] has the same target. The settings on record: at 1 µM.
Assay [15] addresses Proto-oncogene tyrosine-protein kinase Src (Homo sapiens) (UniProt P12931). The note with it: at 0.1 µM.
The target is the same in assay [16]. The note with it: at 1 µM.
Assay [17] deals with Tyrosine-protein kinase Srms (Homo sapiens) (UniProt Q9H3Y6). The note with it: at 0.1 µM.
Sequence of Tyrosine-protein kinase Srms (Homo sapiens) (Q9H3Y6 whole entry): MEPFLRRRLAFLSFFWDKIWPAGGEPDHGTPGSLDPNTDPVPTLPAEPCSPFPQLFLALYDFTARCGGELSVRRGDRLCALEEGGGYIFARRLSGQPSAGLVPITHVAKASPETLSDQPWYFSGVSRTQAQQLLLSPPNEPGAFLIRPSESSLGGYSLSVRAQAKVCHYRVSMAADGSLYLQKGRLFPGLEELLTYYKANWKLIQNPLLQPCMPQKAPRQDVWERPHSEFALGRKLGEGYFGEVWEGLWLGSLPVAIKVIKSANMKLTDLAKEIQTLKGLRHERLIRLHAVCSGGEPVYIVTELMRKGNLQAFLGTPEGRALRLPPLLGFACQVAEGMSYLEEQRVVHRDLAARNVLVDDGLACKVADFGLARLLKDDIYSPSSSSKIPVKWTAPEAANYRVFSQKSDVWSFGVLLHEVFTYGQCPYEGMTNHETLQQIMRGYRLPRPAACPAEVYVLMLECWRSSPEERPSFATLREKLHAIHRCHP
The target is the same in assay [18]. The settings on record: at 1 µM.
Assay [19] concerns the target Tyrosine-protein kinase SYK (Homo sapiens) (UniProt P43405). The note with it: at 0.1 µM.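 Also: reported percentages are mean inhibition values for SYK.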
Assay [20] concerns the target Protein-tyrosine kinase 2-beta (Homo sapiens) (UniProt Q14289). The settings on record: at 1 µM.

Sequence of Platelet-derived growth factor receptor beta (Homo sapiens) (P09619 whole entry): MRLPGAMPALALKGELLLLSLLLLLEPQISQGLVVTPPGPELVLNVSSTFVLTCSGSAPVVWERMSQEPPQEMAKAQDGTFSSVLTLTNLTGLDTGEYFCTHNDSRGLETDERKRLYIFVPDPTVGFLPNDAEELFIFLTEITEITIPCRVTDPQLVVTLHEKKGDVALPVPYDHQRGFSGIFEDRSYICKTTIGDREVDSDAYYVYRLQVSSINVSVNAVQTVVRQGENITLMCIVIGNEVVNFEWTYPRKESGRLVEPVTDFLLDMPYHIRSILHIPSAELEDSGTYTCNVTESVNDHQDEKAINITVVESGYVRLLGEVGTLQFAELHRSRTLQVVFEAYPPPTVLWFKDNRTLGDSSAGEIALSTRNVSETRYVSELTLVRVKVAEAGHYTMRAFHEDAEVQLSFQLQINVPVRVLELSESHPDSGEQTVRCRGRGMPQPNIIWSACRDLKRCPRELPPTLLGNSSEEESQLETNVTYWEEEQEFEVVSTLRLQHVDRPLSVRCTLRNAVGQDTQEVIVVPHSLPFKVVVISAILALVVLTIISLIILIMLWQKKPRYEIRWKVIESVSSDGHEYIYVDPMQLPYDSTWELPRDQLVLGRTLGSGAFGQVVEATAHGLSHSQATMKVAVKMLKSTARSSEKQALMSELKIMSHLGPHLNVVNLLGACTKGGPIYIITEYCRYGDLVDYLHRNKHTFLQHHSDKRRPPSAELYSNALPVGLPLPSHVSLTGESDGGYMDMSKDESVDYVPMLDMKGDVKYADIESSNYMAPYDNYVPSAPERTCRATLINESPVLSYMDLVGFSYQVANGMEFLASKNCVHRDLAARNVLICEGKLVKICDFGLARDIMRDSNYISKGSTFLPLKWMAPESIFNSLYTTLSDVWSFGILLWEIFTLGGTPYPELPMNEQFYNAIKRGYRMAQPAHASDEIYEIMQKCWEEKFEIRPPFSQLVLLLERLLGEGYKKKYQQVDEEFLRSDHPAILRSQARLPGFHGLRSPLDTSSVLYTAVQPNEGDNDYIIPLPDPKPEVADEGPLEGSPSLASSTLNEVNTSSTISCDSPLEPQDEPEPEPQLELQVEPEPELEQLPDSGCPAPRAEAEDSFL
Sequence of Tyrosine-protein kinase FRK (Homo sapiens) (P42685 whole entry): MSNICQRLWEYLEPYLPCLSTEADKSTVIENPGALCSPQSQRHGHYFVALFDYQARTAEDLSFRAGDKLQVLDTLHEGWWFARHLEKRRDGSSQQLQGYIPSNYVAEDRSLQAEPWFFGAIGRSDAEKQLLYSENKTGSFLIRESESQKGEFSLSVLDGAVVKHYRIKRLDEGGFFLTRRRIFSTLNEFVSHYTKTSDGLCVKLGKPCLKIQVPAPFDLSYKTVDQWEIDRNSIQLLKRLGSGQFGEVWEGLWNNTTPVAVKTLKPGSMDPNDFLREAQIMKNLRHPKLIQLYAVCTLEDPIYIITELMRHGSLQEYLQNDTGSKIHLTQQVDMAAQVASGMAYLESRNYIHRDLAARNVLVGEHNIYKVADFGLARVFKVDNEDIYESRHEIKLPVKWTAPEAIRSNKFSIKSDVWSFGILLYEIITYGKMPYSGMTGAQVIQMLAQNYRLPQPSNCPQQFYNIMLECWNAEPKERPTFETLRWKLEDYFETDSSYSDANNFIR
Sequence of Proto-oncogene tyrosine-protein kinase Src (Homo sapiens) (P12931 2-536 limits assumed): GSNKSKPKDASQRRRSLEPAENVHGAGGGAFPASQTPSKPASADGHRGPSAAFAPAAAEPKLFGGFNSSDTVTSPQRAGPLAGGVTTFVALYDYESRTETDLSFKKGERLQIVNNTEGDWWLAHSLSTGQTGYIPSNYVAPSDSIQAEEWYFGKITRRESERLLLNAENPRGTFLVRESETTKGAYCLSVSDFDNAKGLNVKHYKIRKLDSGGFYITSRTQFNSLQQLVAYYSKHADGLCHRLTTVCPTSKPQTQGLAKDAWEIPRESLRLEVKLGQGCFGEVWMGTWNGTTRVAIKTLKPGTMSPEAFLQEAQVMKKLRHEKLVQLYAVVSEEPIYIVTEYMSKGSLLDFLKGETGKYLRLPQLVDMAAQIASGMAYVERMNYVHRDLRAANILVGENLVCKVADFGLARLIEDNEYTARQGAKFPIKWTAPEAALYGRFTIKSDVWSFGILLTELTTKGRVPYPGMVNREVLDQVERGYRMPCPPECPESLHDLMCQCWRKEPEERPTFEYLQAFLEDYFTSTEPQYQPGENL

For `Cc1ccc(C(=O)NC(C)C)cc1-c1ccc(C(=O)NCC2CC2)cc1`, the inhibition is 2.4% in assay [1]; 0.01% in [2]; -0.89% in [3]; -7.76% in assay [4]; 2.09% in [5]; 0.64% in [6]. Also, the inhibition in assay [7] is -0.26%; in assay [8] it was -0.17%; in assay [9], -0.71%; in assay [10], -0.37%; in [11], -4.49%; in assay [12] it was 0.06%. For the same molecule, the inhibition in assay [13] is -1.39%; in [14], 0.55%; in assay [15] it was -4.72%; in assay [16] it was -6.71%; in assay [17] it was -2.42%; in assay [18], 2.24%. Further, in assay [19], the inhibition was -0.72%.

Consider `CCc1nccc2c1nc(-c1nonc1N)n2CC`, for which the inhibition in [1] was 14%; in assay [2], 0.24%; in assay [3], -0.39%; in assay [4] it was 3.87%; in [20], 0.03%; in assay [5] it was 0.76%. Also, the inhibition in [6] is 9.96%; in [7], 4.16%; in [8], 1.71%; in assay [9] it was 3.64%; in [10] it was 13.1%; in [11] it was -3.47%. Further, the inhibition was 4.96% in [12]; 3.74% in assay [13]; 5.33% in assay [14]; -0.62% in [15]; 10.1% in [16]; -1.58% in assay [17]. In addition, the inhibition in assay [18] was -3.49%; in assay [19], -1.01%.

As to `Fc1ccc(-c2c(-c3ccncc3)nc3n2CCS3)cc1`, the inhibition in assay [1] is 5.75%; in [2], 1.6%; in assay [3], 2.05%; in assay [4] it was 10.7%; in assay [20], 4.18%; in [5], 1.13%. Further, the inhibition in assay [6] came to 7.86%; in assay [7] it was 3.1%; in [8] it was 6.64%; in assay [9], 3.14%; in assay [10], 7.69%; in assay [11] it was 7.82%. Also, the inhibition was 5.85% in [12]; 2.1% in [13]; 8.26% in assay [14]; -3.16% in assay [15]; 9.68% in assay [16]; 0.79% in assay [18]. The inhibition in assay [19] turned out to be 0.99%.

On to `O=C(NCC1CC1)c1ccc(-c2cccc(C(=O)NC3CC3)c2)cc1`, for which the inhibition stood at 8.57% in assay [1]; 1.88% in assay [2]; 0.07% in assay [3]; 1.01% in [4]; 8.49% in [20]; 3.9% in assay [5]. Moreover, the inhibition in assay [6] stood at 7.06%; in assay [7], 1.77%; in assay [8], 7.1%; in [9], 8.82%; in assay [10], 24.5%; in assay [11] it was 4.01%. For the same molecule, the inhibition is 0% in assay [12]; 3.69% in assay [13]; 6.33% in assay [14]; 2.23% in assay [15]; 7.22% in assay [16]; -2.13% in assay [17]. Also, the inhibition in [18] was -0.43%; in assay [19], -0.53%.

Take `COc1cc(C)c(N(C)C(=O)CN(C)C)cc1Nc1nc(Nc2cccc(F)c2C(N)=O)c2cc[nH]c2n1`: the inhibition in assay [1] was 2.38%; in assay [2], -0.14%; in assay [3] it was 1.16%; in assay [4] it was 14.7%; in assay [20] it was 45.8%; in assay [5] it was 6.8%. The inhibition was determined as 3.71% in [6]; 8.2% in assay [7]; 4.18% in [8]; 3.57% in [9]; 0.99% in assay [10]; 5.06% in assay [11]. Besides, the inhibition in assay [12] is 8.44%; in [13], 15.3%; in [14] it was 51.2%; in assay [15], 3.62%; in [16], 5.62%; in assay [17], -0.25%. The inhibition is -1.33% in assay [18] and -0.33% in assay [19].

On to `COc1cccc(-n2cnc3c(N/N=C/c4ccncc4)ncnc32)c1`, for which the inhibition in assay [1] was 49.9%; in assay [2] it was -0.1%; in [3], 0.9%; in assay [4] it was -4.12%; in assay [20] it was 10.5%; in assay [5] it was 3.89%. In addition, the inhibition is 13.9% in assay [6]; -0.06% in [7]; 12.5% in assay [8]; 2.51% in assay [9]; 32.8% in [10]; 0.89% in assay [11]. The inhibition in [12] is 0.14%; in assay [13] it was -1.03%; in [14], 4.38%; in assay [15], 12.5%; in assay [16], 50.4%; in assay [17], 2.47%. The inhibition in assay [18] worked out at 6.19%; in assay [19], 1.9%.

`O=C(Nc1n[nH]c2nc(-c3ccco3)ccc12)C1CC1`: the inhibition in assay [1] worked out at 5.96%; in assay [2], 0.93%; in [3], 1.05%; in assay [4], 1.43%; in assay [20] it was 0.04%; in [5], 8.2%. Further, the inhibition in [6] was 9.6%; in assay [7], 4.51%; in assay [8], 8.22%; in assay [9], 4.94%; in [10], 8.66%; in [11], -0.93%. Also, the inhibition is 4.1% in assay [12]; 3% in [13]; 3.03% in assay [14]; -4.02% in assay [15]; 4.81% in assay [16]; 1.77% in assay [17]. Besides, the results for the inhibition in assay [18] and in [19] were 1.57% and -0.47%, respectively.

(Values after ChEMBL document CHEMBL1961873, “Compounds: GSK PKIS; Assays: Nanosyn kinase panel” (2012).)
